Broadly, the inhibition is the relative decrease from the control value, in per cent.

Seven molecules from PubChem BioAssay can be followed below.

Test [1] is described as follows: inhibitors of TNFa-induced NFkB p65 translocation, primary screen, imaging, HUVEC, MLSMR starter and 10KST1 sets (AID 438;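 active = inhibition above 20% together with a positive visual image hit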;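 note: compound added about 3h40 before a 20 min TNFalpha stimulation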;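 for inhibition: signal is the nuclear over cytoplasmic p65 intensity ratio per well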). As to conditions: HUVEC TNFa-induced p65 nuclear translocation; cell count: measured here: nuclei count (cytotoxicity indicator), at 2.08 µM; inhibition: at 2 µM, stronger effect = higher value, 0% TNFa-plus-vehicle, 100% no-TNFa wells.
A short description of test [2]: inhibitors of mutant huntingtin aggregation, primary screen, imaging, exon1htt(103Q)mCFP cells, high-content imaging (AID 483;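 active = visual image review flags a hit and inhibition of aggregation exceeds 20%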;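 note: compound exposure lasted 3 days before fixation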;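 for nuclei count: percent of the per-plate median nuclei count of sample wells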). As to conditions: exon1htt(103Q)mCFP cell line, aggregate imaging, at 2 µM; inhibition of aggregation: stronger effect = higher value; nuclei count: measured here: cell count, toxicity.
Test [3] can be described thus: inhibitors of E-selectin induction by TNFa, primary screen, imaging, HUVEC, immunofluorescence, MLSMR starter and 10KST1 sets (AID 487;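 active = visually confirmed hit in the image check and inhibition above 20%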;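 for inhibition: signal is fraction of cell area covered by stained E-selectin grains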;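 for nuclei count: 100% = median nuclei count of all wells on the same plate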). The following applies: HUVEC TNFalpha-induced E-selectin immunofluorescence imaging, at 2 µM; inhibition: stronger effect = higher value; nuclei count: measured here: cell number, toxicity.
For test [4], the target named is Voltage-gated potassium channel subunit beta-2 (Rattus norvegicus) (UniProt P62483). In words: KvBeta enzyme negative modulators, primary screen, biochemical, NADPH fluorescence (AID 622;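 active = fluorescence slope higher than the sample average by over 3 SD, cut at about -0.22 in these data, passing the limit was not always enough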;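 note: slope of raw intensity against log time taken from 70 to 1610 s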). The following applies: recombinant KvBeta, 4-cyanobenzaldehyde reduction, at 10 µM, stronger effect = higher value.
Chain of Voltage-gated potassium channel subunit beta-2 (Rattus norvegicus) (P62483 whole entry, looked up): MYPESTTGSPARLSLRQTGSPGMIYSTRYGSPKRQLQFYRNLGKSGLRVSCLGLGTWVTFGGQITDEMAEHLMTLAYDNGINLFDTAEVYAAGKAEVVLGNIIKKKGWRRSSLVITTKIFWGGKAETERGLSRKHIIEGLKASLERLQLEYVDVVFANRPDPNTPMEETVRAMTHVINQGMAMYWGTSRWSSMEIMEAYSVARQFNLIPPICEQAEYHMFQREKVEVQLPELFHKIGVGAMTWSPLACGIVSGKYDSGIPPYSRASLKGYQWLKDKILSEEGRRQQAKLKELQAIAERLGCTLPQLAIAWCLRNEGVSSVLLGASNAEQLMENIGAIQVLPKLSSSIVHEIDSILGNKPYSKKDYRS
Test [5] has the same target. Nature of the test: KvBeta positive modulators, primary screen, biochemical, NADPH fluorescence (AID 623;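 active = NADPH fluorescence slope more negative than the mean of all samples by about 3 SD, 99.7% confidence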;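 note: fluorescence intensity change per second fitted from 20 to 320 s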). As to conditions: Recombinant KvBeta, NADPH fluorescence decrease slope, 10 min; at 10 µM; stronger effect = lower value.
The target in test [6] is Alpha-2C adrenergic receptor (Homo sapiens) (UniProt P18825). In words: modulators of alpha2C/GIRK thallium flux, primary screen, cell-based, HEK293 alpha2C/GIRK1/2 (AID 624;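 active = fluorescence slope after compound addition differing from the mean of all screened samples at 99.7% confidence, in either direction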;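 note: slope of fluorescence ratio to pre-addition baseline per second over 15 to 24 s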). The following applies: thallium flux BTC fluorescence, at 10 µM, actives lie on both sides.
Chain of Alpha-2C adrenergic receptor (Homo sapiens) (P18825 whole entry, looked up): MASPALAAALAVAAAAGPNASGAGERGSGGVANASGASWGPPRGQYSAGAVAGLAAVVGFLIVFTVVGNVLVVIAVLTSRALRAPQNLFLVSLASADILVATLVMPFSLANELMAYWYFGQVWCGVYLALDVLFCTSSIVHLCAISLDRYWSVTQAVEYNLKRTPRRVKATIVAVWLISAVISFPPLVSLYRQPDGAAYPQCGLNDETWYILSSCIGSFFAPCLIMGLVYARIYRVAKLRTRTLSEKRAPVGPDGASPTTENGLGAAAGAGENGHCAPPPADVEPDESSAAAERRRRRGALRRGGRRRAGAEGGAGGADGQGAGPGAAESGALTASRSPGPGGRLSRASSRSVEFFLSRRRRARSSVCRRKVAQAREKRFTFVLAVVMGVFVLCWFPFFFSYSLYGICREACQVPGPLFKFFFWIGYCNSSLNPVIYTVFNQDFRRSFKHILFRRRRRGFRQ
Test [7] can be described thus: inhibitors of Sendai virus-induced IRF3 signaling, primary screen, TLR/RLR signaling modifier project, cell-based, Sendai virus stimulus, luciferase, 10K MLSCN set (AID 602276).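 Note: firefly luciferase from ISG56 promoter only with Renilla not read in this screen; 0% = Sendai virus plus DMSO and 100% = medium plus DMSO without virus.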 The following applies: HEK293 RL24 IRF3 luciferase reporter, at 10 µM, stronger effect = higher value. (In general: Reporter assays use an easily measured gene product as a stand-in for the process of interest.)

A short description of test [8]: inhibitors of poly I:C-induced TLR3 signaling, primary screen, cell-based, poly I:C stimulus, luciferase, 10K MLSCN set (AID 602277;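 active = inhibition of the reporter signal at or above 50%; inactive = inhibition below 50%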). As to conditions: HEK293-TLR3 RL24 IRF3 luciferase reporter, at 10 µM, stronger effect = higher value.

Structures are written as SMILES. Calls of active or inactive are those of the source.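 Rule for the calls, unless noted: active = inhibition at or above 50% at 10 µM; inactive = inhibition below 50%.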

With `CCOC(=O)CC(=O)Nc1c(C)cc(C)cc1C`, in test [1], the cell count amounted to 270. For the same molecule, the inhibition in test [1] was 7.5% (inactive); in test [3], 6.5% (inactive); in test [7], -9.54% (inactive); in test [8], 2.4% (inactive). In addition, the inhibition of aggregation in test [2] was 12.8% (inactive). The nuclei count is 87.4% in test [2] and 105% in test [3]. Further, the fluorescence slope in test [4] is -0.416 (inactive). Further, in test [5], the NADPH fluorescence slope is 6.4e-05 (inactive). Further, in test [6], the slope is 0.00527 (inactive).

For `O=C(NCC1COc2ccccc2O1)C1CCCN(S(=O)(=O)c2cnc[nH]2)C1` (configuration not stated), in test [1], the cell count turned out to be 617. The inhibition was 7.3% (inactive) in test [1], -63.3% (inactive) in test [3], 4.57% (inactive) in test [7] and 24.5% (inactive) in test [8]. Besides, the inhibition of aggregation in test [2] is -15.6% (inactive). The nuclei count in test [2] was found to be 100%; in test [3] it was 124%. Moreover, the fluorescence slope in test [4] is -0.501 (inactive). For the same molecule, the NADPH fluorescence slope in test [5] is -2e-05 (inactive). Further, the slope in test [6] is 0.00703 (inactive).

In the case of `c1ccc(CN2C3=NCCCN3c3ccccc32)cc1`, in test [1], the cell count turned out to be 361. Also, the inhibition in test [1] was -4.7% (inactive); in test [3], -3.7% (inactive); in test [7], 11.4% (inactive); in test [8], 22.1% (inactive). Further, the inhibition of aggregation in test [2] was -10.1% (inactive). Moreover, the nuclei count is 97.9% in test [2] and 117% in test [3]. For the same molecule, in test [4], the fluorescence slope is -0.601 (inactive). The NADPH fluorescence slope in test [5] is -1.3e-05 (inactive). Also, the slope in test [6] was 0.00493 (inactive).

As for `Cc1cc(NC(=O)COc2cccc(C)c2C)no1`, the cell count in test [1] came out at 684. Also, the inhibition in test [1] was 6.5% (inactive); in test [3], -16.6% (inactive); in test [7], -0.401% (inactive); in test [8] it was 0.183% (inactive). Moreover, the inhibition of aggregation in test [2] is -9.8% (inactive). Further, the nuclei count worked out at 104% in test [2] and 121% in test [3]. Also, the fluorescence slope in test [4] was -0.549 (inactive). The NADPH fluorescence slope in test [5] was -2.5e-05 (inactive). The slope in test [6] is 0.00696 (inactive).

Consider `COc1cc(C(=O)Nc2nc(-c3cccs3)cs2)cc(OC)c1OC`, for which the cell count in test [1] amounted to 475. Further, the inhibition in test [1] is -4.8% (inactive); in test [3], -18.4% (inactive); in test [7], -6.01% (inactive); in test [8], -12% (inactive). Also, the inhibition of aggregation in test [2] is -20.4% (inactive). In addition, the values for the nuclei count in test [2] and in test [3] were 98.7% and 106%, respectively. Further, the fluorescence slope in test [4] was -0.507 (inactive). The NADPH fluorescence slope in test [5] is -6.5e-06 (inactive). Besides, the slope in test [6] was 0.00722 (inactive).

With `CC1Cc2nc(SCC(=O)Nc3ccc(F)cc3F)n(C)c(=O)c2S1` (configuration not stated), the cell count in test [1] was determined as 366. Also, the inhibition is -0.6% (inactive) in test [1], 0.8% (inactive) in test [3], 15.3% (inactive) in test [7] and 11.8% (inactive) in test [8]. Besides, in test [2], the inhibition of aggregation was -7.8% (inactive). For the same molecule, the nuclei count in test [2] was 104%; in test [3], 113%. In addition, the fluorescence slope in test [4] was -0.587 (inactive). For the same molecule, in test [5], the NADPH fluorescence slope was -3.7e-05 (inactive). For the same molecule, the slope in test [6] was 0.00486 (inactive).

For `COc1nnc(-c2ccc(C)c(S(=O)(=O)NCCO)c2)c2ccccc12`, the cell count in test [1] was 325. Besides, the inhibition in test [1] is -2.7% (inactive); in test [3] it was -17.6% (inactive); in test [7] it was 1.8% (inactive); in test [8], 28.9% (inactive). Moreover, in test [2], the inhibition of aggregation was 11.7% (inactive). Besides, the nuclei count in test [2] is 75.4%; in test [3] it was 95.3%. The fluorescence slope in test [4] was -0.424 (inactive). Moreover, the NADPH fluorescence slope in test [5] was 1e-05 (inactive). Moreover, in test [6], the slope is 0.0039 (inactive).
